{
  "source": "the supplement of paper PMC6555819",
  "data": [
    {"system": "PPARg:RXRa IVT, anti-PPARg (NR concentration 270 nM, RXRa partner concentration 90 nM)", "experiment": "PBM binding z-score (relative to random genomic background probes); higher = stronger binding; sequences stand for … in GC…GCGATTGACAGCGTAGAATGAAGG", "summary_of_the_method": "(§1)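 Custom Agilent 4×180K protein-binding microarrays carried double-stranded probes, each with a 34-nt variable region. These regions held direct-repeat seeds, single-nucleotide variants, half-site ablations and random human genomic background sequences. Ligand-free nuclear receptor dimers were incubated on the arrays for 1 h, antibodies against each partner (one per run) detected binding, and scanned fluorescence was regression-normalized. Binding z-scores take the random background probes as reference.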", "values": [
      {"sequence": "GATACAGGGTCAAGGCGAGAGTACGCGTATTGAT", "PBM binding z-score": 3.72},
      {"sequence": "CCTCACGGGTCACGAGGTTATAGCACGACGAGCG", "PBM binding z-score": 3.65},
      {"sequence": "ATCTCTAGGTAAAGATAGTTCAGTGATTGCAAAT", "PBM binding z-score": 1.82},
      {"sequence": "TCACCAAGGTGAAGGTCGTTGATCCCTCTGTAGA", "PBM binding z-score": 2.65},
      {"sequence": "GCTGCTGGGTCAACTGATGGTCAGCTAAAGCTCG", "PBM binding z-score": 3.45},
      {"sequence": "TCTTCTAGATCAACAGGAGGTTAAGAAAGATCGA", "PBM binding z-score": 1.19},
      {"sequence": "TCATATAGGTATACAGGTGAAAGTCCGTAAGTTA", "PBM binding z-score": 2.54},
      {"sequence": "CCTGCTAGGTCGATGGTCAGCTAAAGCAGCTCGC", "PBM binding z-score": 0.603},
      {"sequence": "GCTAGCAGGCAATTTGGGTCACTCAATGACGGGC", "PBM binding z-score": 2.92},
      {"sequence": "CGTCCAAGGTCAGAAAGGTCAGTGAATGCCGAGT", "PBM binding z-score": 3.14},
      {"sequence": "AGAATGACGTTATTAAGATCAGGGAATTGCGGTC", "PBM binding z-score": -0.306},
      {"sequence": "CCGACTGGGGCATAAGGTTACCTTAAGCCAGCCC", "PBM binding z-score": 3.27},
      {"sequence": "ACTTACGGGTGAACGAGGTTATAGCACGCGTATA", "PBM binding z-score": 2.61},
      {"sequence": "AGAATTAGGTTATTAAGATCAGGGAATTGCGGTC", "PBM binding z-score": 5.44},
      {"sequence": "GATACAGGGTCAAGGACAGAGTACGCGTATTGAT", "PBM binding z-score": 3.89},
      {"sequence": "ATCGAAAGGTCGACGAGGCGAGTATACACCGTTT", "PBM binding z-score": 1.62},
      {"sequence": "TGAATGAGGTTATAGATCAGGGAACGTGGCGTCG", "PBM binding z-score": 1.89},
      {"sequence": "CCTAGCCGGCCAGGGTCACTCAAGCATTTCGCTT", "PBM binding z-score": 0.147},
      {"sequence": "CCTACTGGGCCAACGTCATTGATCAGTCAAAGCA", "PBM binding z-score": 4},
      {"sequence": "GCTAGTTGCTCAGTAAAAGGTCACACACCGGTCG", "PBM binding z-score": 1.7},
      {"sequence": "TCTTGTAGATCAGCGGGTTAAGAAAGCTGGCCAA", "PBM binding z-score": 0.55},
      {"sequence": "ACTAGCTGGCCAAGTTTGGGTCACTCAAACAAAG", "PBM binding z-score": 0.303},
      {"sequence": "TCTAGTTGGTCAAAGGTCAGACACTCGAAATGCG", "PBM binding z-score": 5.86},
      {"sequence": "ACTAGCAGGCCAAGTTCGGGTCACTCAAACAAAG", "PBM binding z-score": 1.07},
      {"sequence": "CGTCCAAGGTCAATGCTAGTTCAGTGAAAGCATT", "PBM binding z-score": 3.31},
      {"sequence": "CAGTCTAGGTCAGGGCCAGTATAGGAGGAACGTT", "PBM binding z-score": 4.91},
      {"sequence": "TCGAGTAGGTTACCAATGGGGCATTCAACTTTCT", "PBM binding z-score": 3.11},
      {"sequence": "TGAGTGAGGTTAAAGATCAGGGAACGTGGCGTCG", "PBM binding z-score": 1.91},
      {"sequence": "AGAAGGAGGTTACCAAAGATCAGGGAAACGCTTG", "PBM binding z-score": 2.63},
      {"sequence": "GCTAGTAGGCCATTTGGGTCACTCAATGACGGGC", "PBM binding z-score": 5.02},
      {"sequence": "ACAGACAGGTGATGAAGGTCACTCAGGCTATCAT", "PBM binding z-score": 1.97},
      {"sequence": "ACTTACGGGTCAACCAGGTTATAGCACGCGTATA", "PBM binding z-score": 4.21},
      {"sequence": "TCTTGAAGATCAAGCAGGTTAAGAAAGCCTGAGT", "PBM binding z-score": -0.366},
      {"sequence": "TGAATGGGGTTATAAGATCAGGGAACGTTGCAAA", "PBM binding z-score": 2.71},
      {"sequence": "ATATGTAGGTTATCTGGTCATTCAGTTTGCGCAT", "PBM binding z-score": 7.03},
      {"sequence": "ACTAGCAGGCCAAGTTTGAGTCACTCAAACAAAG", "PBM binding z-score": 0.193},
      {"sequence": "CCTCCTGGGCCATTCAGAGGTCATTGATCATATG", "PBM binding z-score": 1.4},
      {"sequence": "CCTAGCAGGACAATCTGGGTCACTCAAGGCTTGA", "PBM binding z-score": 5.33},
      {"sequence": "TCATATAGGTAATACAGGTGAAAGTAGGCATCTA", "PBM binding z-score": 3.61},
      {"sequence": "CGTCACAGTTCAACTAAGGTAACGTAAAGCACGC", "PBM binding z-score": 1.09}
    ]},
    {"system": "PPARg DBDmut:RXRa IVT, anti-PPARg (DBD mutation: PPARg1 K132A/R137A, NR concentration 270 nM, RXRa partner concentration 90 nM)", "experiment": "PBM binding z-score (relative to random genomic background probes); higher = stronger binding; sequences stand for … in GC…GCGATTGACAGCGTAGAATGAAGG", "summary_of_the_method": "as §1", "values": [
      {"sequence": "GATACAGGGTCAAGGCGAGAGTACGCGTATTGAT", "PBM binding z-score": 2.63},
      {"sequence": "CCTCACGGGTCACGAGGTTATAGCACGACGAGCG", "PBM binding z-score": 0.599},
      {"sequence": "ATCTCTAGGTAAAGATAGTTCAGTGATTGCAAAT", "PBM binding z-score": 0.778},
      {"sequence": "TCACCAAGGTGAAGGTCGTTGATCCCTCTGTAGA", "PBM binding z-score": 0.477},
      {"sequence": "GCTGCTGGGTCAACTGATGGTCAGCTAAAGCTCG", "PBM binding z-score": 0.524},
      {"sequence": "TCTTCTAGATCAACAGGAGGTTAAGAAAGATCGA", "PBM binding z-score": 1.81},
      {"sequence": "TCATATAGGTATACAGGTGAAAGTCCGTAAGTTA", "PBM binding z-score": 0.449},
      {"sequence": "CCTGCTAGGTCGATGGTCAGCTAAAGCAGCTCGC", "PBM binding z-score": -1.63},
      {"sequence": "GCTAGCAGGCAATTTGGGTCACTCAATGACGGGC", "PBM binding z-score": 0.145},
      {"sequence": "CGTCCAAGGTCAGAAAGGTCAGTGAATGCCGAGT", "PBM binding z-score": -0.203},
      {"sequence": "AGAATGACGTTATTAAGATCAGGGAATTGCGGTC", "PBM binding z-score": 0.0629},
      {"sequence": "CCGACTGGGGCATAAGGTTACCTTAAGCCAGCCC", "PBM binding z-score": -0.344},
      {"sequence": "ACTTACGGGTGAACGAGGTTATAGCACGCGTATA", "PBM binding z-score": 0.498},
      {"sequence": "AGAATTAGGTTATTAAGATCAGGGAATTGCGGTC", "PBM binding z-score": 1.55},
      {"sequence": "GATACAGGGTCAAGGACAGAGTACGCGTATTGAT", "PBM binding z-score": 1.4},
      {"sequence": "ATCGAAAGGTCGACGAGGCGAGTATACACCGTTT", "PBM binding z-score": 0.933},
      {"sequence": "TGAATGAGGTTATAGATCAGGGAACGTGGCGTCG", "PBM binding z-score": 1.37},
      {"sequence": "CCTAGCCGGCCAGGGTCACTCAAGCATTTCGCTT", "PBM binding z-score": -1.32},
      {"sequence": "CCTACTGGGCCAACGTCATTGATCAGTCAAAGCA", "PBM binding z-score": -0.653},
      {"sequence": "GCTAGTTGCTCAGTAAAAGGTCACACACCGGTCG", "PBM binding z-score": -0.262},
      {"sequence": "TCTTGTAGATCAGCGGGTTAAGAAAGCTGGCCAA", "PBM binding z-score": -0.631},
      {"sequence": "ACTAGCTGGCCAAGTTTGGGTCACTCAAACAAAG", "PBM binding z-score": -0.848},
      {"sequence": "TCTAGTTGGTCAAAGGTCAGACACTCGAAATGCG", "PBM binding z-score": 1.03},
      {"sequence": "ACTAGCAGGCCAAGTTCGGGTCACTCAAACAAAG", "PBM binding z-score": -0.452},
      {"sequence": "CGTCCAAGGTCAATGCTAGTTCAGTGAAAGCATT", "PBM binding z-score": 1.63},
      {"sequence": "CAGTCTAGGTCAGGGCCAGTATAGGAGGAACGTT", "PBM binding z-score": 0.454},
      {"sequence": "TCGAGTAGGTTACCAATGGGGCATTCAACTTTCT", "PBM binding z-score": -0.0959},
      {"sequence": "TGAGTGAGGTTAAAGATCAGGGAACGTGGCGTCG", "PBM binding z-score": 0.365},
      {"sequence": "AGAAGGAGGTTACCAAAGATCAGGGAAACGCTTG", "PBM binding z-score": 0.699},
      {"sequence": "GCTAGTAGGCCATTTGGGTCACTCAATGACGGGC", "PBM binding z-score": -0.157},
      {"sequence": "ACAGACAGGTGATGAAGGTCACTCAGGCTATCAT", "PBM binding z-score": 0.688},
      {"sequence": "ACTTACGGGTCAACCAGGTTATAGCACGCGTATA", "PBM binding z-score": 2.29},
      {"sequence": "TCTTGAAGATCAAGCAGGTTAAGAAAGCCTGAGT", "PBM binding z-score": 0.0587},
      {"sequence": "TGAATGGGGTTATAAGATCAGGGAACGTTGCAAA", "PBM binding z-score": 2.28},
      {"sequence": "ATATGTAGGTTATCTGGTCATTCAGTTTGCGCAT", "PBM binding z-score": 4.79},
      {"sequence": "ACTAGCAGGCCAAGTTTGAGTCACTCAAACAAAG", "PBM binding z-score": -0.678},
      {"sequence": "CCTCCTGGGCCATTCAGAGGTCATTGATCATATG", "PBM binding z-score": -0.946},
      {"sequence": "CCTAGCAGGACAATCTGGGTCACTCAAGGCTTGA", "PBM binding z-score": -0.134},
      {"sequence": "TCATATAGGTAATACAGGTGAAAGTAGGCATCTA", "PBM binding z-score": 1.94},
      {"sequence": "CGTCACAGTTCAACTAAGGTAACGTAAAGCACGC", "PBM binding z-score": 0.467}
    ]}
  ]
}
